An excerpt weighted towards active compounds, which were near 6% of everything screened.
TSHR agonist: TSH receptor (human) agonism | P16473 | HEK293-CNG-TSHR cells (CNG channel as cAMP sensor), membrane potential dye, cAMP | Potency, µM (top dose mostly 57.1 µM), for the others: at the highest dose activation, most hits filed as activators | 73,000 tested, 0.48% active | AID 926; active = well fitted activation curve with a large enough effect in the main read-out, with a control signal flat, not every such curve was filed as active; inconclusive = small, poorly fitted or top-dose-only effect, or a change in a side signal; inactive = no such curve, though single readings can be large or run the other way; % of control where 0% means no effect;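 note: the control signal comes from parental cells without the receptor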
Target sequence (P16473 whole entry, looked up): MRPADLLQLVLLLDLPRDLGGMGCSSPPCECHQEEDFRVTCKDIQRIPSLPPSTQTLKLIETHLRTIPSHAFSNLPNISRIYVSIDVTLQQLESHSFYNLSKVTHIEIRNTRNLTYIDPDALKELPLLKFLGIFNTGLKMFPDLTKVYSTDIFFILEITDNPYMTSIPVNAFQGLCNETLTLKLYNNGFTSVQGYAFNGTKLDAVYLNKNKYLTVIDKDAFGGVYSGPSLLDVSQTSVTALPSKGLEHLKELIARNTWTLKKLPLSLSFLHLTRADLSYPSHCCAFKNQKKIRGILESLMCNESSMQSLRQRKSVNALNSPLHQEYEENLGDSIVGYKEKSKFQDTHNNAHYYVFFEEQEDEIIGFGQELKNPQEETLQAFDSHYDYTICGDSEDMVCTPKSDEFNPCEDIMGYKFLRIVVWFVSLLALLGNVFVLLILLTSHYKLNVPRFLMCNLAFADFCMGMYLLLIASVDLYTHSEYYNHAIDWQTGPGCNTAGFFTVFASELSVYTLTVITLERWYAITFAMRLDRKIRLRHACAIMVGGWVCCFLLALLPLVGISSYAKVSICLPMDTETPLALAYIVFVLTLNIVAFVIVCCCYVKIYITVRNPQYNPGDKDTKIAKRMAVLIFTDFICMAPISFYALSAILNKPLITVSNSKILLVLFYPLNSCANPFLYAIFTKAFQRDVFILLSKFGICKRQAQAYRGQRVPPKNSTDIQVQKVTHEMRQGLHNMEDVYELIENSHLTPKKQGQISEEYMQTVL
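cAMP rise detected as CNG-channel membrane depolarization by fluorescent dye (emission 590 nm), 30 min after compound, following 60 min dye loading containing 100 uM RO 20-1724 at room temperature. Cells: TSHR/CNG HEK 293, with parental CNG HEK 293 as control.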
CRE Fsk mod: modulators of forskolin-stimulated CRE signaling in CHO cells; CHO CRE-bla reporter (cAMP response element driving beta-lactamase), forskolin EC10, beta-lactamase ratio; Potency, µM (top dose mostly 38.2 µM), inactives show at the highest dose activity change, negative = inhibition, usual class: activators; 71,000 tested, 2.5% active; active = well fitted activation curve with a large enough effect in the signal ratio, with a control signal flat, not every such curve was filed as active; inconclusive = small, poorly fitted or top-dose-only effect, or effect the other way, or a change in a side signal; the % refers to the signal ratio; note: % of control where 0% means no effect
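Using CellSensor CRE-bla CHO cells in Opti-MEM with 0.5% dialyzed FBS, compounds were titrated with EC10 NKH 477 for 3 h at 37 °C. CCF4 ratio (460/530 nm) gave %Activity; AC50 derived.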
HEK293 cAMP cs: counter-screen for TSHR agonists: cAMP increase in parental HEK293. 73,000 tested, 2.5% active. parental HEK293 CNG cAMP sensor, membrane potential fluorescence. Potency, µM (highest dose often 57.1 µM), for inactives: at the highest dose activation, most hits filed as activators; note: % of control where 0% means no effect; nearly all actives have a fitted effect of over 55% in size
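Parental HEK 293 cells stably expressing a modified CNG channel (no TSHR) report cAMP rise as membrane depolarization. Membrane potential dye with 100 uM RO 20-1724 was loaded for 60 min at room temperature, then compound added for 30 min; fluorescence read at 590 nm.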
ERK AVP inh: blocks ERK signaling stimulated by vasopressin; HEK293-V1b, vasopressin-stimulated pERK AlphaScreen; Potency, µM (series often up to 57.5 µM), for the others: at the top dose activity, negative = inhibition, hits mostly inhibitors; 72,000 tested, 0.99% active; AID 995; note: % is set by controls: 0 for no effect and ±100 for the full control effect; nearly all actives have a fitted effect of over 55% in size
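HEK293 cells stably expressing V1b receptor, preincubated 30 min at 37 °C with compound, then stimulated 5 min with 25 nM vasopressin. Phospho-ERK by AlphaScreen SureFire after 5 h RT; normalized to DMSO and vasopressin; AC50 by Hill fit.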
An asterisk follows results filed as active; ? = inconclusive; / = not tested or not shown; ! = not confirmed by another sample; [ ] = another dose, or the depositor's remark. Unless noted, calls come from the whole dose curve; as a rule, active = well fitted curve in the direction sought with a large enough effect; inconclusive = small, poorly fitted or top-dose-only effect, or another doubt; inactive = no such curve, though single readings can be large; an effect the other way counts as inactive or inconclusive. Potency is the fitted concentration of half-maximal effect.

SMILES | TSHR agonist | CRE Fsk mod | HEK293 cAMP cs | ERK AVP inh
O=C(Nc1ccccc1)c1cccc(-c2nnc(-c3ccccc3)o2)c1 | ? | 6.7% | 31.6µM* | -17.9%
CC(=O)N(CC(O)CN(C(C)=O)c1c(I)c(C(=O)NC[C@@H](O)CO)c(I)c(C(=O)NC[C@@H](O)CO)c1I)c1c(I)c(C(=O)NC[C@@H](O)CO)c(I)c(C(=O)NC[C@@H](O)CO)c1I | -7.8%[25.6 µM] | -4.2%[17.1 µM] | -1.6%[25.6 µM] | -4.8%[25.7 µM]
CO/N=C(\C(=O)N[C@@H]1C(=O)N2C(C(=O)[O-])=C(C[N+]3(C)CCCC3)CS[C@@H]12)c1csc(N)n1 | -1.5%[25.6 µM] | 4.7%[17.1 µM] | -3.5%[25.6 µM] | 11.3%[25.7 µM]
O=C(NCCc1ccccc1)C1CCN(S(=O)(=O)N2CCCC2)CC1 | ? | -9.7% | 25.1µM* | -0.1%
CCCCC(c1nnnn1CC1CCCO1)N1CCN(c2cccc(C)c2C)CC1 (centres undefined) | ? | -18.2% | ? | -13.6%
CCCCn1c(CN(Cc2ccccc2)Cc2ccccc2)nc2c1c(=O)n(C)c(=O)n2C | ? | ? | ? | -5.2%
CC(=O)O[C@@H]1C(=O)[C@@]2(C)[C@H](O)C[C@H]3OC[C@]3(OC(C)=O)[C@@H]2[C@H](OC(=O)c2ccccc2)[C@@]2(O)C[C@H](OC(=O)[C@@H](O)[C@@H](NC(=O)c3ccccc3)c3ccccc3)C(C)=C1C2(C)C (stereo in doubt) | -3.0%[25.6 µM] | -7.3%[17.1 µM] | 10.7%[25.6 µM] | 7.6%[25.7 µM]
Nc1ncnc2c1ncn2[C@H]1O[C@@H](C(=O)OCCO)[C@@H](O)[C@H]1O | 14.0%[11.4 µM] | 2.8%[7.6 µM] | 0.0%[11.4 µM] | 3.0%[11.5 µM]
COc1cc(=O)n(C)c2c(OC[C@@H](O)C(C)(C)O)cccc12 | ? | 25.1µM*! | ? | -15.7%[25.7 µM]
Cc1nc(N2CCN(C(=O)c3ccco3)CC2)c2oc3ccccc3c2n1 | 28.6% | 3.98µM* | 13.5% | ?
COc1ccc(-c2nn(C)c(=O)c3ccccc23)cc1NC(=O)Cn1nc(C)c2ccccc2c1=O | 12.5% | ? | 2.4% | ?
O=c1c2ccccc2nc(SCc2cn3ccsc3n2)n1-c1ccc(F)cc1 | ? | 3.98µM* | ? | ?
CCOc1ccc(-c2nnc(NC(=O)c3ccc(OCC(C)C)c(OC)c3)o2)cc1 | ? | 3.3% | 25.1µM* | 12.2%
CCOC(=O)[C@]1(CC(=O)O)CCCC1=O | 0.2%[11.4 µM] | -3.8%[7.6 µM] | 3.8%[11.4 µM] | 7.9%[11.5 µM]
Cn1c(=O)c(-c2ccccc2)nc2cnc(Nc3ccccc3)nc21 | 1.4% | ? | 6.7% | -15.4%
COc1ccccc1OCc1nnc(SCC(=O)c2cc(Cl)ccc2OC)o1 | ? | -0.2% | ? | 31.6µM*
COc1ccc(C(c2nnnn2C2CCCCC2)N2CCN(c3ccc(OC)cc3)CC2)cc1 (centres undefined) | 17.9% | 7.94µM* | 15.9% | -0.1%
CCc1nc(N)c(C#N)c(-c2cccn2C)c1C | 5.9% | 12.6µM* | 5.7% | ?
CC(C)CN1CC2(CCN(S(=O)(=O)c3ccccc3)CC2)C1 | 6.3% | -15.5% | 24.5% | -11.2%
S=c1nc(-c2ccccc2)n(Cc2ccco2)c2c1CCCC2 | 5.01µM* | / | 43.0% | /
Cc1cc(NC(=O)CSc2nc3c([nH]c4ccccc43)c(=O)n2-c2cccc(C(F)(F)F)c2)no1 | / | 2µM* | 3.3% | -12.3%
CC(C)CN1CCC2(CC1)CCN(S(=O)(=O)c1ccccc1)CC2 | 5.0% | -2.9% | 12.1% | 10.5%
Cc1nc(SCC(=O)NCc2ccco2)c2oc3ccccc3c2n1 | 9.7% | ? | 11.2% | -22.7%
O=C(O)C(O)C(O)C(O)C(O)C(=O)O (centres undefined) | / | / | / | -11.7%
COc1cccc(-c2nc(Cc3ccc(OC)c(OC)c3)no2)c1 | ? | 20.0% | 25.1µM* | -31.4%
SMILES | TSHR agonist | CRE Fsk mod | HEK293 cAMP cs | ERK AVP inh
c1ccc2c(N3CCNCC3)nc(-c3ccc4c(c3)OCO4)nc2c1 | 2.1% | ? | -8.8% | 8.4%
IC(I)I | -9.0% | -0.5% | 5.3% | 11.3%
N#Cc1ccccc1-c1ccc2ncnc(N3CCNCC3)c2c1 | 5.1% | ? | 2.7% | -19.2%
CN(Cc1ccccc1)c1nc2c(c(=O)n(C)c(=O)n2C)n1CCCc1ccccc1 | / | -14.0% | 29.3% | 20µM*
O=C1CCC=C1[C@@H](O)CCc1ccccc1 | -1.1%[11.4 µM] | / | -2.7%[11.4 µM] | 4.4%[11.5 µM]
COC(=O)c1ccc(C)c(NC(=O)C2COc3ccccc3O2)c1 (centres undefined) | 26.2% | ? | 20.1% | -10.8%
CN(C)c1nc(Oc2ccc(C(=O)OCC(=O)Nc3ccccc3)cc2)nc(N(C)C)n1 | ? | ? | 3.16µM* | -7.4%
c1ccc(-c2nnc(CSc3nnc(-c4cccs4)o3)o2)cc1 | 11.8% | ? | 21.2% | -29.4%
CNC(=O)[C@@H](Cc1ccccc1)N(C)C(=O)[C@@H](Cc1ccc2ccccc2c1)N(C)C(=O)/C=C/CC(C)(C)N | 9.2% | / | 7.9% | 4.7%

Screening results from PubChem BioAssay.
